VACV Venus inh – vaccinia inhibition (Venus reporter). 0.46% of 330,000 active. AID 720580. Potency, µM (doses to about 36.5 µM), hits mostly inhibitors. Vaccinia virus Venus reporter expression, fluorescence; calls by dose curve; tested in A549 cells; further: nearly all actives have a fitted effect of over 30% in size
HCMV inh – blocks human cytomegalovirus replication; HFF cells, HCMV-luciferase reporter, 72 h; hits give low values; activity change, negative = inhibition, % at 57.5 µM; 4.5% of 410,000 active; AID 1259415; in the data active means activity change below about -60%; inconclusive means no clear call, values can overlap the other calls; inactive means above about -39%
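Steps: HFFs plated, 16 h 37C; compounds added; HCMV-luciferase added to MOI 1 PFU/cell; 72 h 37C; OneGlo reagent, 5 min room temperature; luminescence read, normalized to controls.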
FMDV antiviral – antivirals against foot and mouth disease virus | FMDV antiviral cell-based qHTS | Potency, µM (highest dose often 57.9 µM), actives largely listed as inhibitors | 1.2% of 410,000 active | AID 1159524; calls by dose curve; tested in HEK293T cells; further: read-out not given here; nearly all actives have a fitted effect of over 45% in size
VACV mCherry inh – vaccinia inhibition (mCherry reporter); Vaccinia virus mCherry reporter infection, fluorescence; Potency, µM (top dose mostly 36.5 µM), usual class: inhibitors; 0.63% of 310,000 active; calls by dose curve; tested in A549 cells; further: nearly all actives have a fitted effect of over 35% in size
Sm TGR block – inhibitors of Schistosoma mansoni thioredoxin glutathione reductase; Q962Y6; purified TGR, DTNB reduction, TNB absorbance 405 nm; Potency, µM (series often up to 114 µM), actives largely listed as inhibitors; 3% of 360,000 active; further: nearly all actives have a fitted effect of over 60% in size
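Kinetic colorimetric format: TGR-catalysed, NADPH-driven DTNB reduction monitored via TNB absorbance. Enzyme dispensed at 20 nM; compound exposure 15 min at room temperature before reaction start.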
HCV inhibitor – blocks hepatitis C virus; Huh7.5.1 HCVcc-Cre infection, luciferase reporter, 44 h; Potency, µM (series often up to 41.8 µM), hits mostly inhibitors; 3.4% of 340,000 active
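Cells (1,000/well) were plated 4 h before compound, then infected with HCVcc-Cre virus (~0.5 moi). After 44 h further culture, infection was read as luciferase luminescence following a 15 min substrate incubation at room temperature.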
Of the large screens only hits and unclear results are named; the others gave an inactive call; ! = a repeat was not active. Only some compounds are listed: those with a hit (about 9.3% of all), similar ones and a draw of the others. Unless noted, the call rests on the fitted dose curve; in most records, active means well fitted curve in the direction sought with a large enough effect; inconclusive means small, poorly fitted or top-dose-only effect, or another doubt; inactive means no such curve, though single readings can be large; an effect the other way counts as inactive or inconclusive.

Cc1ccc(NC(=O)N2CC=C(c3c[nH]c4ccccc34)CC2)cc1Cl	HCMV inh -66 (no result: HCV inhibitor)
Nc1ncnc2c1nc(Br)n2[C@@H]1O[C@H]2COP(=O)(O)O[C@@H]2[C@@H]1O	none (no result: HCMV inh, Sm TGR block, HCV inhibitor)
Cc1cccc(C)c1NC(=S)NCc1ccncc1	Sm TGR block 28µM
CC(C)(CNC(=O)c1ccc(S(=O)(=O)Nc2ccccc2F)cc1)N1CCOCC1	HCV inhibitor inconclusive
O=C(/C=C/c1ccco1)NCc1ccco1	Sm TGR block 3.98µM
O=C(c1ccc2oc(CCCc3ccccc3)nc2c1)N1CCCC(CCCO)C1 (configuration not stated)	HCMV inh -61 (no result: VACV Venus inh, VACV mCherry inh)
CN(CC(=O)Nc1ccccc1C(F)(F)F)C(=O)c1cc(Cl)nc2ccccc12	none
COc1ccc(NC(=O)Cn2nnc(-c3ccccc3NS(=O)(=O)c3ccc(OC)cc3)n2)cc1	HCV inhibitor 11µM
Cc1ccc(OCC(=O)Nc2cccnc2Cl)cc1C	HCMV inh -61
CCn1c(=O)c([N+](=O)[O-])c(N2CCN(Cc3ccc4c(c3)OCO4)CC2)c2ccccc21	VACV Venus inh inconclusive, HCMV inh -64, FMDV antiviral 32µM, HCV inhibitor 11µM
C/C(=N\NC(=S)Nc1cc(S(=O)(=O)N2CCOCC2)ccc1Cl)c1ccc(N2CCOCC2)cc1	none
COc1cc([N+](=O)[O-])ccc1NC(=O)CN(C)C	HCV inhibitor inconclusive (no result: FMDV antiviral)
O=C(Nc1ccc(Cl)cc1F)c1cc(S(=O)(=O)N2CCCCC2)ccc1F	HCV inhibitor inconclusive
CNc1nc(N)c([N+](=O)[O-])c(NCc2ccccc2)n1	none
Clc1ccc(CSc2nnc(-c3cccnc3)n2Cc2ccco2)c(Cl)c1	HCMV inh inconclusive, Sm TGR block 14.1µM, HCV inhibitor inconclusive (no result: VACV Venus inh, VACV mCherry inh)
CC(C)CC(C(=O)O)N1C(=O)C2C3c4ccccc4C(c4ccccc43)[C@@H]2C1=O (some centres not stated)	none (no result: VACV Venus inh, VACV mCherry inh)
COc1ccc(CC(NC(C)=O)C(=O)NC2CCN(c3nc(C)cc(C)c3C#N)CC2)cc1 (configuration not stated)	Sm TGR block inconclusive (no result: VACV Venus inh, VACV mCherry inh)
Cc1ccc(NCc2cccnc2)cc1	Sm TGR block inconclusive (no result: VACV mCherry inh)
O=[N+]([O-])c1nn(-c2ccc3c(c2)OCCO3)n(O)c1=NC1CCCCCC1	HCMV inh inconclusive, Sm TGR block 35µM (no result: VACV Venus inh, VACV mCherry inh)
O=C(O)c1cccc2nc3ccccc3nc12	HCMV inh -63, VACV mCherry inh inconclusive
Cn1c(SCc2ccccc2)nc2ccsc2c1=O	HCMV inh inconclusive, HCV inhibitor 10µM
CCOC(=O)C1=C(C)NC(SCC(N)=O)=C(C#N)C1c1cccs1 (configuration not stated)	none (no result: VACV mCherry inh)
CC(=O)c1ccc(-n2c(CCC(=O)O)ccc2-c2ccccc2)cc1	Sm TGR block 39.8µM (no result: VACV Venus inh, VACV mCherry inh)
COc1cc(C2NC(=O)N(C)C3=C2C(=O)N(c2cccc(Cl)c2)C3)ccc1O (configuration not stated)	none (no result: HCV inhibitor)
CC(=O)c1cccc(NC(=S)NC(=O)c2ccccc2)c1	Sm TGR block 28µM
O=C(Nc1ccc(Oc2ccccc2)cc1)c1ccc2sc([C@H]3C[C@H](O)[C@@H](CO)O3)nc2c1	VACV Venus inh inconclusive, HCMV inh -100, FMDV antiviral 16µM, VACV mCherry inh inconclusive (no result: Sm TGR block, HCV inhibitor)
Cc1ccc(COC(=O)c2nn(C)c(=O)c3ccccc23)cc1	HCMV inh -92.0, FMDV antiviral inconclusive, HCV inhibitor 10µM
Cn1c(CN2CCCC2)nc2cc(NC(=O)COc3ccccc3)ccc21	none (no result: VACV mCherry inh)
Cc1ccc2ncccc2c1NC(=S)NC(=O)c1ccccc1	FMDV antiviral inconclusive, Sm TGR block 20µM
NC(=O)CC(NC(=O)c1ccccc1)c1ccc(NCCN2CCCCC2)c([N+](=O)[O-])c1 (configuration not stated)	none
O=C(NC1CCCCC1)c1cc(F)cc2c1OCOC2	none
COc1ccc(C(=O)Nc2ccc(NC(=O)c3cccs3)cc2)cc1Cl	HCMV inh -76 (no result: VACV Venus inh, VACV mCherry inh)
O=C(N/N=C/c1ccccc1Cl)c1[nH]c2ccc(Br)cc2c1-c1ccccc1	VACV mCherry inh inconclusive, HCV inhibitor 3.98µM
COC1CCN(C(=O)c2cc(COc3ccc(-n4cncn4)cc3)on2)CC1	none (no result: VACV Venus inh, VACV mCherry inh)
O=[N+]([O-])c1ccc2c(c1)Cc1cc(F)ccc1-2	HCMV inh -94 (no result: Sm TGR block)
C/C(=N/NS(=O)(=O)c1ccc(Br)cc1)c1c[nH]c2ccccc12	Sm TGR block 40µM
CN(C)C(CNC(=S)Nc1ccc(F)cc1)c1cccnc1 (configuration not stated)	none
O=c1sc2ccccc2c(N2CCOCC2)c1[N+](=O)[O-]	Sm TGR block 40µM
O=C(Nc1c2c(nn1-c1cccc(Cl)c1)CS(=O)(=O)C2)c1ccco1	Sm TGR block 45µM (no result: VACV Venus inh, VACV mCherry inh)
CC1CCN(S(=O)(=O)c2ccc(Oc3ccc([N+](=O)[O-])cc3)cc2)CC1	VACV Venus inh inconclusive, HCMV inh -77, FMDV antiviral inconclusive, VACV mCherry inh inconclusive, HCV inhibitor inconclusive
Cc1csc2ncnc(NCCc3ccccn3)c12	HCMV inh inconclusive, FMDV antiviral inconclusive, HCV inhibitor 7.1µM (no result: VACV Venus inh, VACV mCherry inh)
COc1ccc2nc(NC(=O)c3ccccc3-c3ccccc3C(=O)O)sc2c1	none (no result: VACV Venus inh, VACV mCherry inh)
CC[C@@H](C)[C@H](CN[C@H](CNC)C(C)C)NC[C@@H](C)c1ccc(CC(C)C)cc1	VACV Venus inh inconclusive, HCMV inh -78, FMDV antiviral inconclusive, VACV mCherry inh inconclusive, HCV inhibitor inconclusive
Nc1ccn([C@@H]2O[C@H](COS(=O)(=O)O)[C@@H](O)[C@H]2O)c(=O)n1	none (no result: Sm TGR block)
Cc1cccc(CSc2nc3ccccc3c(=O)n2C)c1	HCMV inh -76, FMDV antiviral inconclusive, HCV inhibitor 22µM (no result: VACV Venus inh, VACV mCherry inh)
Cc1nc2scc(-c3ccc(C(C)(C)C)cc3)c2c(=O)n1N	HCMV inh -78.1
COc1ccc(C(=O)CSc2nnc(-c3cnccn3)n2Cc2ccco2)cc1	Sm TGR block 35.5µM (no result: VACV Venus inh, VACV mCherry inh)
Cc1cccc(NC(=O)C2CCN(C(=O)c3ccccc3C)CC2)n1	HCMV inh inconclusive (no result: VACV Venus inh, VACV mCherry inh)
Cc1cccc(-c2nc(CCNC(=O)c3ccc(Br)o3)cs2)c1	none (no result: HCV inhibitor)
O=C(CCCn1cc([N+](=O)[O-])cn1)NC1CCCCCC1	none
CSc1ccc(/C=c2\s/c(=C\C(=O)C(C)(C)C)n(CC(=O)NCCC3=CCCCC3)c2=O)cc1	none (no result: VACV Venus inh, VACV mCherry inh)
COc1ccc(/C=C/C(=O)c2ccc(NC(=O)c3cccs3)cc2)cc1OC	HCV inhibitor 10µM (no result: VACV Venus inh, VACV mCherry inh)
Cc1ccc(C(=O)NC(C)c2ccc3c(c2)OCO3)s1 (configuration not stated)	HCV inhibitor inconclusive (no result: VACV Venus inh, VACV mCherry inh)
Cc1cccc(Nc2c3c(nc4nncn24)CCC3)c1C	HCMV inh inconclusive, Sm TGR block 39.8µM (no result: HCV inhibitor)
O=C(CN1C(=O)NC2(CCCC2)C1=O)Nc1nc(-c2ccccc2)cs1	HCV inhibitor inconclusive
COc1ccc(Cn2nnnc2C(c2cc3ccc(OC)cc3[nH]c2=O)N2CCCCCC2)cc1 (configuration not stated)	Sm TGR block 18µM
CC(C)C(=O)NC(c1cccc([N+](=O)[O-])c1)c1ccc2cccnc2c1O (configuration not stated)	VACV Venus inh 4.5µM, HCMV inh -105, VACV mCherry inh inconclusive, HCV inhibitor 4µM
COCC(C)n1c(SCC(=O)Nc2cc(C)on2)nc2ccccc2c1=O (configuration not stated)	none
COc1ccc([C@@H]2CC(=O)c3c(O)cc(O)cc3O2)cc1O	none
Fc1ccc(C2=CSC3=NCCN23)cc1	none (no result: Sm TGR block)
CC(=O)Nc1ccc(S(=O)(=O)Nc2cccc3cccnc23)cc1	HCMV inh -83
COc1cccc(/C=N/NC(=O)c2cnccn2)c1O	VACV mCherry inh 4.5µM
COc1ccc(-c2coc3c(C(=O)NCc4ccco4)cccc23)c(C)c1	HCMV inh inconclusive (no result: Sm TGR block, HCV inhibitor)
COCCN(C(=O)Nc1ccc(F)cc1F)c1nc2ccccc2s1	none

High-throughput results: PubChem BioAssay, National Center for Advancing Translational Sciences (NCATS)
